Values joined by “and” are separate entries in the source; they are usually repeats but may differ in a detail not shown here. Identical values can stand only once. Results filed as inconclusive are left out. A structure can be active in one record and inactive in another. Active and inactive are the calls of the source. Calls follow the shape of the dose curve; as a rule, active = well fitted curve in the direction sought with a large enough effect; inconclusive = small, poorly fitted or top-dose-only effect, or another doubt; inactive = no such curve, though single readings can be large; an effect the other way counts as inactive or inconclusive. Where a SMILES comes first, the peptide text is derived from it. [ ]: non-standard residue; d: D form. pGlu = O=C1CC[C@@H](C(=O)O)N1; Thz = O=C(O)[C@@H]1CSCN1
How the values were obtained:
[1] = target: Glutathione peroxidase 1 (Homo sapiens) (UniProt P07203); assay: Primary qHTS Assay for Inhibitors of Recombinant Selenoprotein Glutathione Peroxidase 1 (GPX1) (AID 1845191); also: nearly all actives have a fitted effect of over 65% in size; also: potency is read from the fitted curve at half-maximal effect; as to activity, negative = inhibition: % is scaled to controls: 0 for no effect and ±100 for the full control effect
How it was run: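 NADPH consumption tracked by fluorescence at 340/450 nm between t=0 and t=15 min, room temperature. Final mix: 10 nM GPX1, 100 nM glutathione reductase, 1 mM GSH, 0.5 mM NADPH, 0.5 mM cumene hydroperoxide, 0.01% BSA; 30 min compound–enzyme preincubation.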

[2] = target: Phospholipid hydroperoxide glutathione peroxidase GPX4 (Homo sapiens) (UniProt P36969); assay: Primary qHTS Assay for Inhibitors of Recombinant Selenoprotein Glutathione Peroxidase 4 (GPX4) (AID 1845192); also: nearly all actives have a fitted effect of over 65% in size; also: potency is read from the fitted curve at half-maximal effect; as to activity change, negative = inhibition: series mostly up to about 50 µM; % is scaled to controls: 0 for no effect and ±100 for the full control effect
How it was run: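 NADPH consumption followed by fluorescence at 340/450 nm, t=0 and after 15 min at room temperature. Reaction started with cumene hydroperoxide (0.5 mM final) after 30 min compound–GPX4 preincubation; final 200 nM GPX4, 100 nM GR, 1 mM GSH, 0.5 mM NADPH.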

[3] = target: Luciferin 4-monooxygenase (Photinus pyralis) (UniProt P08659); assay: Primary firefly luciferase (FLuc) qHTS assay for identification of artifact compounds. (AID 1845220); also: nearly all actives have a fitted effect of over 60% in size;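 as to activity change, negative = inhibition: series mostly up to about 54 µM; plate controls were DMSO vehicle for no effect and no enzyme for full effect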
How it was run: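 Cell-free, 1536-well qHTS. Buffer pH 7.6 with 0.01% Tween-20 and 0.05% BSA; 10 uM D-luciferin, 10 uM ATP; 10 nM P. pyralis luciferase; luminescence after 5 min.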

[4] = Primary fluorescence-based thiol-reactive (MSTI) qHTS assay for identification of artifact compounds. (AID 1845221);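 also: series mostly up to about 54 µM; thiol-reactive compounds lower the probe fluorescence signal; nearly all actives have a fitted effect of over 65% in size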
How it was run: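 Curve-fitted percent inhibition (4-parameter Hill) derived from fluorescence, Ex 525/Em 598 nm, scaled with Acetyl-MSTI and MSTI; 1 h incubation at room temperature.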

[5] = tested on: Nanoluciferase (engineered Oplophorus gracilirostris luciferase); assay: Primary Nanoluciferase (NLuc) qHTS assay for identification of artifact compounds. (AID 1845222);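 also: series mostly up to about 54 µM; 0% = DMSO and -100% = no enzyme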
How it was run: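 Compounds are pinned into diluted (1:55) conditioned medium of NLuc-expressing S16 cells and held 15 min at room temperature protected from light. Nano-Glo substrate follows, and luminescence is read 5 min later.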

[6] = Primary redox qHTS assay for identification of artifact compounds. (AID 1845223);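 also: 0% = DMSO and 100% = reference compound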
How it was run: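 Redox-cycling detection via DTT (250 uM final) oxidation coupled to Amplex Red (25 uM)/HRP (250 mU/mL) in HBSS. 15 min preincubation plus 30 min after DTT, room temperature. Ex/Em 525/598 nm; 4-parameter Hill fit against DMSO and 10 uM DA3003.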

Sequence of Glutathione peroxidase 1 (Homo sapiens) (P07203 whole entry, looked up): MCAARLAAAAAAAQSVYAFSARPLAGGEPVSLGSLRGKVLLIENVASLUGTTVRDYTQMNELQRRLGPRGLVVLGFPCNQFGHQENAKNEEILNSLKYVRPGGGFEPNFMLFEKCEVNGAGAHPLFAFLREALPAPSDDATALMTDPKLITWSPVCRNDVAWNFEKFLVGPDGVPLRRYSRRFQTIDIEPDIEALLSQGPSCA
Sequence of Phospholipid hydroperoxide glutathione peroxidase GPX4 (Homo sapiens) (P36969 whole entry, looked up): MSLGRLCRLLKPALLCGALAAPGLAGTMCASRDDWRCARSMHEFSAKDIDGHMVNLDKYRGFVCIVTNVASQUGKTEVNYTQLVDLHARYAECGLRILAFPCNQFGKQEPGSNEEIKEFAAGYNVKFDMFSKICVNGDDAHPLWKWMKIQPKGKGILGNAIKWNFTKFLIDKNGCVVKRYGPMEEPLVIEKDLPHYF

Clc1ccc(N2CCN(Cc3cc4ccccn4n3)CC2)cc1
inactive: Potency [1] | Potency [2]

Oc1cc(O)cc(/C=C/c2ccc(O)c(O)c2)c1
inactive: Potency [1] | Potency [2]

CC1(C)[C@@H](O)CC[C@]2(C)[C@H]3C(=O)C=C4[C@@H]5C[C@@](C)(C(=O)O)CC[C@]5(C)CC[C@@]4(C)[C@]3(C)CC[C@@H]12
inactive: Potency [1] | Potency [3] | outcome [4] | Potency [5] | outcome [6]
inactive and 8.91 µM (active): Potency [2]

OCC1O[C@H]([S-])[C@H](O)[C@@H](O)[C@@H]1O.[Au+] (stereo partly specified)
inactive: Potency [2]

N.N.N.N.N.N.N.N.N.N.N.N.N.N.O.O.[Ru+4].[Ru+5].[Ru+5]
inactive: Potency [1] | Potency [2]

Cc1cc(O)c2ccccc2c1O
inactive: Potency [2]

CC1(C)S[C@@H]2[C@H](NC(=O)[C@H](NC(=O)N3CCN(S(C)(=O)=O)C3=O)c3ccccc3)C(=O)N2[C@H]1C(=O)O
inactive: Potency [1] | Potency [2] | Potency [3] | outcome [4] | Potency [5]

O=C(O)c1cc(=O)c2ccccc2[nH]1
inactive: Potency [1] | Potency [2]

CN1[C@@H]2CC[C@H]1CC(OC(=O)C(CO)c1ccccc1)C2 (stereo partly specified)
inactive: Potency [2] | Potency [3] | outcome [4] | Potency [5] | outcome [6]

CC(=O)SCC(CC(=O)c1ccc(C)cc1)C(=O)O (stereo unspecified)
inactive: Potency [1] | outcome [4] | Potency [5] | outcome [6]

Fc1ccc2[nH]c(CN3CCN(c4ccccn4)CC3)cc2c1
inactive: Potency [1] | Potency [2] | Potency [3] | outcome [4] | Potency [5] | outcome [6]

NS(=O)(=O)c1ccc(-n2nc(C(F)(F)F)cc2-c2ccc(Cl)cc2)cc1
inactive: Potency [1] | Potency [2] | Potency [3] | outcome [4] | Potency [5] | outcome [6]

Fc1cccc(/C=N/N=C/c2cccc(F)c2)c1
inactive: Potency [1] | Potency [2]

COC(=O)[C@H]1[C@H]2C[C@@H]3c4[nH]c5cc(OC)ccc5c4CCN3C[C@H]2C[C@@H](OC(=O)/C=C/c2cc(OC)c(OC)c(OC)c2)[C@@H]1OC
inactive: Potency [1] | Potency [3] | Potency [5]

Cc1ccc2c(n1)Oc1ccc(C(C)C(=O)OCC(=O)N(C)C)cc1C2 (stereo unspecified)
inactive: Potency [1] | outcome [4] | Potency [5] | outcome [6]

C/C(=N\O)c1ccc(OCC(=O)N2CCCCC2)cc1
inactive: Potency [1] | Potency [2] | outcome [4] | Potency [5] | outcome [6]

O=C(O)[C@H](CC(=O)N1C[C@H]2CCCC[C@H]2C1)Cc1ccccc1
inactive: Potency [1] | Potency [2] | Potency [3] | outcome [4] | Potency [5] | outcome [6]

Cc1onc(-c2c(F)cccc2Cl)c1C(=O)N[C@@H]1C(=O)N2[C@@H]1SC(C)(C)[C@@H]2C(=O)O
inactive: Potency [1] | Potency [2] | Potency [3] | outcome [4] | Potency [5]

CC(C(=O)O)c1ccc2c(c1)[nH]c1ccc(Cl)cc12 (stereo unspecified)
inactive: Potency [1] | Potency [2] | Potency [3] | outcome [4] | outcome [6]

CC1(C)[C@@H](O[C@H]2O[C@H](C(=O)O)[C@@H](O)[C@H](O)[C@H]2O[C@@H]2O[C@H](C(=O)O)[C@@H](O)[C@H](O)[C@H]2O)CC[C@]2(C)[C@H]3C(=O)C=C4[C@@H]5C[C@@](C)(C(=O)O)CC[C@]5(C)CC[C@@]4(C)[C@]3(C)CC[C@@H]12
inactive: Potency [2] | Potency [3] | outcome [4] | outcome [6]

O=C(O)CC1CC(c2ccccc2)=NO1 (stereo unspecified)
inactive: Potency [1] | Potency [2] | Potency [3] | outcome [4] | Potency [5] | outcome [6]

CN1[C@@H]2CC[C@H]1CC(OC(c1ccccc1)c1ccccc1)C2 (stereo partly specified)
inactive: Potency [1] | Potency [2] | Potency [3] | outcome [4] | Potency [5] | outcome [6]

C[C@H](O)[C@H](O)[C@H]1CNc2nc(N)[nH]c(=O)c2N1
active: Potency [1] 18 µM
inactive: Potency [3] | outcome [4] | Potency [5] | outcome [6]

O=C1CC[C@@H](C(=O)N2CSC[C@H]2C(=O)O)N1 ([pGlu]-[Thz]-OH)
inactive: Potency [1] | Potency [2] | Potency [3] | outcome [4] | Potency [5] | outcome [6]

CC1(C)S[C@@H]2[C@H](NC(=O)[C@H](N)c3ccc(O)cc3)C(=O)N2[C@H]1C(=O)O
inactive: Potency [2] | Potency [3] | Potency [5] | outcome [6]

O=C(O)Cc1cccc(-c2cc(CCCCCCc3ccc(O[C@H]4O[C@H](CO)[C@@H](O)[C@H](O)[C@@H]4O)c(-c4cccc(CC(=O)O)c4)c3)ccc2O[C@H]2O[C@H](CO)[C@@H](O)[C@H](O)[C@@H]2O)c1
inactive: activity, negative = inhibition [1] -5.05% [at 0.4 µM] | activity change, negative = inhibition [2] -19% [at 0.409 µM] | outcome [3] inactive [at 0.464 µM] | activity change, negative = thiol reactive [4] 33.1% [at 0.461 µM] | activity, negative = inhibition [5] 3.7% [at 0.464 µM] | redox activity (% of DA3003) [6] 1.45% [at 0.461 µM]

Cc1cn([C@H]2CC(N=[N+]=[N-])[C@@H](CO)O2)c(=O)[nH]c1=O (stereo partly specified)
inactive: Potency [1] | Potency [2]
